Here are results for 7 compounds from PubChem BioAssay (EPA / NIEHS).

Assay [1] in a line: APR_HepG2_NuclearSize_24hr: Apredica 24-hour HepG2 Assay for Nuclear Size (AID 2282907). Conditions: high-content imaging, actives raise or lower the signal. The procedure, abridged: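 Nuclear size is measured by fluorescence high-content imaging of Hoechst-labelled HepG2 nuclei after 24 hr of treatment (0.39–200 uM, 0.5% DMSO). Cells are fixed in 3.7% formaldehyde before staining, and DMSO serves as the baseline for bidirectional curve fitting.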

Assay [2] in a line: APR_HepG2_CellLoss_24hr: Apredica 24-hour HepG2 Assay for Cell Loss (AID 2282908).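 On AC50: fit in both directions so a hit may be cell loss or gain.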 Conditions: high-content imaging. The procedure, abridged: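 Nuclear count serves as the viability measure: treated cells are fixed, permeabilized and labelled with Hoechst 33342, and six images per well are analysed to identify valid nuclei. Doses span 0.39–200 uM, and activity in either direction is scored against DMSO.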

The nature of assay [3]: APR_HepG2_MicrotubuleCSK_24hr: Apredica 24-hour HepG2 Assay for Microtubule CSK Stabilty (AID 2282909). Conditions: HepG2 microtubule cytoskeleton imaging, actives raise or lower the signal. The procedure, abridged: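 Compounds were applied to HepG2 cells for 24 hours across 0.39–200 uM in duplicate, with final DMSO at 0.5% v/v. Fixed, permeabilized cells were labeled for alpha-tubulin and nuclei, and tubulin fluorescence was quantified by imaging, fitted bidirectionally against DMSO.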

A short description of assay [4]: APR_HepG2_MitoticArrest_24hr: Apredica 24-hour HepG2 Assay for Mitotic Arrest (AID 2282910). The settings on record: high-content imaging, actives raise or lower the signal. The procedure, abridged: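 HepG2, 24 hr dosing, 0.39–200 uM, 0.5% DMSO final. Formaldehyde-fixed, Triton-permeabilised, anti-phospho-histone H3 plus Hoechst. ArrayScan imaging at 20x; bidirectional fit vs DMSO baseline.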

Assay [5] is described as follows: APR_HepG2_MitoMembPot_24hr: Apredica 24-hour HepG2 Assay for Mitochondrial Membrane Potential (AID 2282911). The settings on record: imaging, actives raise or lower the signal. The method in brief:
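HepG2 cells exposed 24 h to 0.39–200 uM compounds in duplicate, 0.5% v/v DMSO final. MitoTracker Red CMXRos 250 nM loaded 30 min before formaldehyde fixation; high-content imaging at 20x, bidirectional fit versus DMSO.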

A short description of assay [6]: APR_HepG2_p53Act_24hr: Apredica 24-hour HepG2 Assay for p53 Activation (AID 2282913).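 Further: p53 protein immunofluorescence averaged per cell in HepG2 with Hoechst nuclei.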 Conditions: high-content imaging, actives raise or lower the signal. The procedure, abridged: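 HepG2 cells exposed 24 h to compounds at 0.39–200 uM in duplicate, 0.5% v/v DMSO final; fixed, permeabilized, stained with anti-p53 antibody and Hoechst 33342; fluorescence imaging; bidirectional curve fit versus DMSO.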

The nature of assay [7]: APR_HepG2_CellCycleArrest_72hr: Apredica 72-hour HepG2 Assay for Cell Cycle Arrest (AID 2282914). Conditions: high-content imaging, actives raise or lower the signal. The procedure, abridged: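 HepG2 cells exposed 72 h in duplicate to 0.39–200 uM compound, 0.5% DMSO final. Formaldehyde-fixed, Hoechst 33342-stained nuclei imaged at 20x, six fields per well; DNA content per valid cell quantified by cell-cycle image analysis, bidirectional fit versus DMSO.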

Assay [8] is described as follows: APR_HepG2_CellLoss_72hr: Apredica 72-hour HepG2 Assay for Cell Loss (AID 2282915). Conditions: high-content imaging. The method in brief:
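HepG2 cells exposed 72 h to compound at 0.39–200 uM (10 concentrations, duplicate) in 0.5% DMSO. Fixed with 3.7% formaldehyde and Hoechst 33342-stained. Imaged at 20x; nuclear count gives cell number, fitted bidirectionally versus DMSO.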

A short description of assay [9]: APR_HepG2_P-H2AX_72hr: Apredica 72-hour HepG2 Assay for H2AX Phosphorylation (AID 2282916).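 Further: phospho-histone H2A.x immunostain intensity per cell marking DNA damage.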 Conditions: imaging, actives raise or lower the signal. The method in brief:
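Human hepatoma HepG2 cells are dosed across ten concentrations (0.39 to 200 uM, 0.5% v/v DMSO) and incubated 72 hr. Phospho-histone H2A.x is then detected by antibody staining alongside c-Jun and Hoechst, and quantified by automated fluorescence imaging.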

Assay [10] in a line: APR_HepG2_MitoMembPot_72hr: Apredica 72-hour HepG2 Assay for Mitochondrial Membrane Potential (AID 2282917). Conditions: imaging, actives raise or lower the signal. The procedure, abridged:
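HepG2 cells dosed 72 hr with compound at 0.39–200 uM in duplicate, 0.5% v/v DMSO final. Mitochondria stained with 250 nM MitoTracker Red CMXRos for 30 min before formaldehyde fixation, imaged by high-content fluorescence; bidirectional fit versus DMSO.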

A short description of assay [11]: APR_HepG2_MitoticArrest_72hr: Apredica 72-hour HepG2 Assay for Mitotic Arrest (AID 2282918). Conditions: high-content imaging, actives raise or lower the signal. The method in brief: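 HepG2 cells treated 72 h at 0.39–200 uM, 0.5% DMSO final; formaldehyde-fixed, stained with Hoechst 33342 and phospho-histone H3 antibody, imaged by high-content fluorescence; bidirectional fit versus DMSO.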

Assay [12] can be described thus: APR_HepG2_MicrotubuleCSK_72hr: Apredica 72-hour HepG2 Assay for Microtubule CSK Stabilty (AID 2282919). The settings on record: HepG2 microtubule cytoskeleton, high-content imaging, actives raise or lower the signal. The procedure, abridged: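 HepG2, 72 hr cmpd exposure, 0.39–200 uM (10 pts, duplicate), 0.5% DMSO. 3.7% formaldehyde fix, 0.5% Triton perm, anti-alpha-tubulin/Cy5 plus Hoechst. HCS fluorescence intensity; bidirectional fit vs DMSO baseline; taxol as positive control.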

Assay [13] in a line: APR_HepG2_P-H2AX_24hr: Apredica 24-hour HepG2 Assay for H2AX Phosphorylation (AID 2282920). The settings on record: high-content imaging, actives raise or lower the signal. The procedure, abridged: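 HepG2 cells dosed 24 h at 0.39–200 uM (10 points, duplicate, 0.5% DMSO final). Formaldehyde-fixed and permeabilized, then immunostained for phospho-H2A.x with Hoechst. Fluorescence quantified by high-content imaging, fitted bidirectionally versus DMSO.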

The nature of assay [14]: APR_HepG2_StressKinase_72hr: Apredica 72-hour HepG2 Assay for Stress Kinase (AID 2282921). Conditions: HepG2 stress kinase (phospho-c-Jun) imaging, actives raise or lower the signal. The method in brief:
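After a 72 h compound treatment spanning 0.39 to 200 uM, formaldehyde-fixed cells are labelled for phosphorylated c-Jun and nuclei, imaged by automated fluorescence microscopy, and activity is fitted in both directions relative to DMSO controls.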

The nature of assay [15]: APR_HepG2_StressKinase_24hr: Apredica 24-hour HepG2 Assay for Stress Kinase (AID 2282922). The settings on record: HepG2 stress kinase (phospho-c-Jun) imaging, actives raise or lower the signal. The method in brief:
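Read-out: phospho-c-Jun immunofluorescence (Cy3 secondary) quantified by high-content imaging at 20x, nuclei defined by Hoechst 33342. Human HepG2 liver cells dosed 24 hr, 0.39–200 uM, DMSO 0.5% v/v; gain or loss of signal fitted relative to DMSO.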

A short description of assay [16]: APR_HepG2_p53Act_72hr: Apredica 72-hour HepG2 Assay for p53 Activation (AID 2282923).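 Further: average cellular p53 protein immunofluorescence intensity in HepG2 cells.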 Conditions: high-content imaging, actives raise or lower the signal. The method in brief:
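Imaging-based endpoint: after 72 hr compound exposure (up to 200 uM, 0.5% DMSO), fixed and permeabilized monolayers were labelled with anti-p53 antibody and imaged; signal change in either direction was fitted relative to DMSO controls.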

Assay [17] in a line: APR_HepG2_MitoMass_72hr: Apredica 72-hour HepG2 Assay for Mitochondrial Mass (AID 2282924).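 Further: MitoTracker Red CMXRos stain intensity per cell imaged as mitochondrial mass.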 The settings on record: high-content imaging, actives raise or lower the signal. The method in brief:
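Read-out: MitoTracker Red fluorescence intensity from automated imaging (20x, six fields per well) in human HepG2 liver cells. Dosing ran 72 hr, 0.39–200 uM, 0.5% DMSO; bidirectional curve fitting versus DMSO baseline.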

Assay [18] is described as follows: APR_HepG2_NuclearSize_72hr: Apredica 72-hour HepG2 Assay for Nuclear Size (AID 2282925). Conditions: high-content imaging, actives raise or lower the signal. The method in brief:
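Read-out: nuclear diameter from Hoechst 33342 images (ArrayScan, 20x, six fields/well), via cell-cycle image analysis. HepG2 were dosed 0.39–200 uM for 72 hr in 0.5% DMSO. Bidirectional fit relative to DMSO.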

A short description of assay [19]: APR_HepG2_MitoMass_24hr: Apredica 24-hour HepG2 Assay for Mitochondrial Mass (AID 2282912). Conditions: high-content imaging, actives raise or lower the signal. The procedure, abridged:
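After 24 hr of treatment at 0.39 to 200 uM, HepG2 cells take up 250 nM MitoTracker Red CMXRos for 30 min and are then fixed with 3.7% formaldehyde. Per-well images are quantified, and any change in either direction is scored against solvent.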

Molecules are shown by their SMILES. Calls of active or inactive are those of the source. How the source made its calls: active means hit-call score of the fitted dose curve at least 0.9, where 1 is the maximum; inactive means score below 0.9.

For `COc1ccc(C(=CC(=O)N2CCOCC2)c2ccc(Cl)cc2)cc1OC`, the result in [1], in assay [2], in assay [3], in assay [4], in assay [6] and in assay [7] was inactive. Also, the call in assay [9], in assay [10], in [11], in [12], in assay [13] and in assay [14] was inactive. The result in assay [15], in assay [16], in assay [17] and in [18] was inactive. For the same compound, the AC50 is 8.19 µM (active) in assay [5] and 31.1 µM (active) in assay [8].

As to `C[N+]1(C)CCCCC1`, the compound was called inactive in assay [1], in assay [2], in assay [3], in [4], in assay [5] and in assay [19]. Also, the call in assay [6], in assay [7], in [8], in assay [9], in assay [10] and in assay [11] was inactive. Further, the compound was called inactive in assay [12], in assay [13], in assay [14], in [16], in assay [17] and in assay [18].

In the case of `N#CSCSC#N`, the compound was called inactive in [1], in [3], in assay [4], in [5], in assay [6] and in [7]. Besides, the result in assay [8], in assay [9], in assay [10], in assay [11], in [12] and in assay [13] was inactive. The result in assay [14], in [16], in assay [17] and in assay [18] was inactive. The concentration at half-maximal activity (AC50) in [2] was 13.6 µM (active).

Consider `CCc1cnc(C2=NC(C)(C(C)C)C(=O)N2)c(C(=O)O)c1` (stereo unspecified), for which the call in [1], in assay [2], in [3], in assay [4], in [5] and in assay [19] was inactive. Besides, the call in assay [7], in assay [8], in assay [9], in assay [10], in assay [11] and in assay [12] was inactive. The result in assay [13], in [14], in assay [17] and in assay [18] was inactive.

For `CCOC(=O)CC(SP(=O)(OC)OC)C(=O)OCC` (stereo unspecified), the compound was called inactive in assay [1], in [2], in assay [3], in [4], in assay [5] and in assay [6]. In addition, the outcome in assay [7], in [8], in assay [9], in [10], in assay [11] and in assay [12] was inactive. Moreover, the compound was called inactive in [13], in [14], in assay [16], in [17] and in assay [18].

For `CCNc1nc(Cl)nc(NC(C)(C)C#N)n1`, the call in [1], in assay [2], in assay [3], in [4], in [5] and in [6] was inactive. In addition, the result in [7], in assay [8], in assay [9], in assay [10], in assay [11] and in assay [12] was inactive. Also, the call in assay [13], in assay [14], in assay [16], in assay [17] and in [18] was inactive.

As to `CCC(CC)Nc1c([N+](=O)[O-])cc(C)c(C)c1[N+](=O)[O-]`, the compound was called inactive in assay [1], in [2], in [3], in assay [4], in assay [19] and in assay [6]. Moreover, the outcome in assay [7], in [9], in assay [10], in assay [11], in [13] and in [14] was inactive. Besides, the outcome in assay [16], in assay [17] and in assay [18] was inactive. Also, the AC50 is 84.3 µM (active) in assay [5], 108 µM (active) in assay [8] and 108 µM (active) in assay [12].

A word on the AC50: it is the concentration at which the activity in the assay is half-maximal.
